From PubChem BioAssay AID651845 (Broad Institute, 2012) come the findings set out here.

Measured potencies and affinities stand elsewhere. Inconclusive results are not listed. Active and inactive are the calls of the source.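 Rule for the calls: active = every replicate test called active, with signal dropping and a potency found within twice the top tested dose; inconclusive = replicate test calls disagree with each other; inactive = all replicate tests inactive, including signal rising.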

A short description of this experiment: growth inhibition of intracellular T. cruzi, dose response, cell-based, plate reader, dry powder samples (AID 651845).

Consider `CNC[C@@H]1Oc2c(NC(=O)c3ccncc3)cccc2C(=O)N(C(C)C)C[C@H]1C`, for which the compound was classed as inactive.
The value for `CC(C)N1C[C@H](C)[C@@H](CN(C)C(=O)OC(C)(C)C)Oc2c(C(=O)O)cccc2C1=O` was “inactive”.
